Eight molecules from the supplement of paper PMC7411640 can be followed below.

Each structure is given as a SMILES string. Where a name gives a salt, the structure may show the parent alone.

The subject of the test is MDA-MB-468. Put plainly: phospho-S6 immunofluorescence (DAPI-normalised), per-plate z-score; higher = higher phospho-S6 signal (less pathway suppression). As to conditions: 24 h. The method, then:
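GPCR-targeted compound library (MedChemExpress HY-L006) tested on MDA-MB-468 PTEN-null TNBC cells in 384-well plates at 0.1, 1 or 10 uM, combined with vehicle, GDC0941 450 nM or lapatinib 1 uM, for 24 h. Phospho-S6 (S240/244) immunofluorescence normalised to DAPI and expressed as a per-plate z-score; values are the mean of biological triplicates.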

On to `Oc1cc2c(cc1O)C(c1ccccc1)CNCC2` (centres undefined) (compound 10 µM), for which the “phospho-S6 immunofluorescence (z-score)” value (co-treatment: GDC0941 450 nM) amounted to 0.77, the “phospho-S6 immunofluorescence (z-score)” value (co-treatment: lapatinib 1 uM) was 0.35 and the “phospho-S6 immunofluorescence (z-score)” value (co-treatment: vehicle) was found to be 1.06.
On to `NC1=NCC2c3ccccc3Cc3ccccc3N12` (centres undefined) [Epinastine] (compound 10 µM), for which the “phospho-S6 immunofluorescence (z-score)” value was -0.05 (co-treatment: GDC0941 450 nM), -0.81 (co-treatment: lapatinib 1 uM) and 0.35 (co-treatment: vehicle).
For the molecule `CN(C)CCc1c[nH]c2ccc(Cn3cncn3)cc12` [Rizatriptan (benzoate)] (compound 10 µM), the “phospho-S6 immunofluorescence (z-score)” value was -1.62 (co-treatment: GDC0941 450 nM), 0.19 (co-treatment: lapatinib 1 uM) and -1.1 (co-treatment: vehicle).
For `COc1ccc2cccc(CCNC(C)=O)c2c1` [Agomelatine] (compound 10 µM), in that order: 0.97, 0.54 and 0.35.
Take `COc1ccc(-c2oc3c(CC=C(C)C)c(O)cc(O)c3c(=O)c2O[C@@H]2O[C@@H](C)[C@H](O)[C@@H](O)[C@H]2O)cc1` [Baohuoside I] (compound 10 µM): the “phospho-S6 immunofluorescence (z-score)” value is -5.72 (co-treatment: GDC0941 450 nM), -5.94 (co-treatment: lapatinib 1 uM) and -7.08 (co-treatment: vehicle).
Regarding `CCCCc1ncc(/C=C(\Cc2cccs2)C(=O)O)n1Cc1ccc(C(=O)O)cc1` [Eprosartan (mesylate)] (compound 10 µM), the “phospho-S6 immunofluorescence (z-score)” value runs as follows: (co-treatment: GDC0941 450 nM) 0.37; (co-treatment: lapatinib 1 uM) 0.05; (co-treatment: vehicle) 0.01.
For `CCNC(=O)[C@@H]1CCCN1C(=O)[C@H](CCCNC(=N)N)NC(=O)[C@H](CC(C)C)NC(=O)[C@@H](CC(C)C)NC(=O)[C@H](Cc1ccc(O)cc1)NC(=O)[C@H](CO)NC(=O)[C@H](Cc1c[nH]c2ccccc12)NC(=O)[C@H](Cc1c[nH]cn1)NC(=O)[C@@H]1CCC(=O)N1` [Leuprolide (Acetate)] (compound 10 µM) the same measures were 0.41, -0.17 and 0.11.
For the molecule `CN1[C@@H]2CC[C@H]1C[C@@H](OC(=O)c1c[nH]c3ccccc13)C2` [Tropisetron (Hydrochloride)] (compound 10 µM), the “phospho-S6 immunofluorescence (z-score)” value is, setting by setting: (co-treatment: GDC0941 450 nM) 0.95; (co-treatment: lapatinib 1 uM) -0.2; (co-treatment: vehicle) -0.04.
